This passage reports INHIBITION results from ChEMBL document CHEMBL4513216, “Probing the Open Global Health Chemical Diversity Library for Multistage-Active Starting Points for Next-Generation Antimalarials” (ACS Infect Dis, 2020).

The whole screen tested about 69,000 compounds, of which about 8,600 (12%) showed an effect of 50% or more. The sample as a whole holds a higher share of strong results than the screen did.

The test concerns Plasmodium berghei. Kind of test: Screen against P. berghei liver stage (PbLuc), transformed with Luciferase, at 10uM. The test is classed as functional, HepG2. The conditions noted are these: tested at 10 uM.
On to `Cc1nccn1[C@@H]1CC[C@@H](N(C)S(=O)(=O)c2ccccc2F)[C@H]1O`, for which the INHIBITION is given as -0.05%. The figure for `CCn1cc(CCC(=O)NCc2csc(C3CC3)n2)c(C)n1` is 22.9%; for `CC(C)C(C(=O)N1CCCN(Cc2cscn2)CC1)n1cncn1` (stereo unspecified) it is -22.9%. The value for `CC(=O)Nc1nc(C)c(S(=O)(=O)NCCc2ccccn2)s1` was -1.85%; that for `COCC(=O)N1CC[C@@H]2O[C@@H](C)C[C@H]2C1` was 10.1%; that for `Clc1ccccc1CN1CCc2nc(C3CCNCC3)ncc2C1` was 23.2%. Regarding `CSCCNC(=O)c1ccc(OC2CCN(CC(C)(C)C)CC2)c(Cl)c1`, the INHIBITION came out at 52.4%.

`CCOC(=O)c1n[nH]cc1-c1cncn1CCn1nc(C)c(Cl)c1C`: the INHIBITION amounted to -39.4%. The value for `O=C(c1ccc[nH]1)N1CCCn2c(nnc2Cn2cccn2)C1` was -17.2%. On to `COc1c(C2CCCN2C(=O)c2ccc(C#N)cc2)c(C)nn1C` (stereo unspecified), for which the INHIBITION amounted to 7.67%. The value for `Cc1csc2c(N3CCNC(C(=O)NCc4cccnc4)C3)ncnc12` (stereo unspecified) was 16.9%; that for `Cc1cc(=O)n(CC(=O)NC(C)C)c(Nc2ccc(F)c(C)c2)n1` was 64.2%; that for `Cc1n[nH]c(C)c1-c1cc(-c2ccc[nH]2)nc(N)c1C#N` was 7.22%.

On to `Cc1ccc(CNC(=O)CN2C=Nc3ccccc3S2(=O)=O)s1`, for which the INHIBITION stood at 22.3%.

As to `CCN(CC1CCOC1)C(=O)Nc1ccc(N2CCCCC2)nc1` (stereo unspecified), the INHIBITION is on record as -8.83%. The value for `c1ccc(OCc2noc(CN3CCC(N4CCSCC4)CC3)n2)cc1` was 79.5%; that for `O=C(c1ccc(-c2ccsc2)nc1)N1CCCN(C2CCCCC2)CC1` was 14.4%; that for `O=c1cc(Cn2ccnc2)nc2n1CCCN(Cc1cccs1)C2` was 53.4%. The value for `COc1ccc(C(CNS(=O)(=O)c2cn(C)nc2C)N2CCCC2)cc1` (stereo unspecified) was 23.15%. The value for `CC(CNC(=O)CCCc1ccccn1)c1ccsc1` (stereo unspecified) was 60.2%; that for `Cc1nc(-c2cn(CCN)nn2)n(-c2ccc(C(F)(F)F)cc2)n1` was 76.8%; that for `Cc1ncc(CC(=O)N2CCC(N3C[C@@H](C)O[C@@H](C)C3)CC2)c(=O)[nH]1` was 37.4%. For the compound `Cc1nc(CCCNC(=O)c2c(F)cccc2Br)n[nH]1`, the INHIBITION is given as 39.6%. For `NS(=O)(=O)c1ccc(NC(=O)CSc2ccc3c(c2)CCC3)cc1`, the INHIBITION was determined as 66.8%. The figure for `CC(C)N(Cc1ccccn1)C(=O)CN(C)C(=O)c1cccs1` is 12.3%; for `Cc1ccc(S(=O)(=O)N2CCC(c3n[nH]cc3C(=O)N(C)C)CC2)cc1` it is 12.8%; for `O=C(c1ccn(COc2ccc(F)cc2)n1)N1CCCCCC1` it is -24.6%. The value for `Cc1nc(CCCNC(=O)C2CC(=O)N(C3CCCC3)C2)sc1C` (stereo unspecified) was 44.7%. The figure for `CN(C)S(=O)(=O)N1CCC2(COCc3cnc(-c4ccccc4)nc32)C1` (stereo unspecified) is 29.7%; for `O=C(Cn1ccc(C(=O)O)n1)Nc1c(Cl)cccc1Cl` it is 19.09%; for `CCC(CO)N(Cc1ccccn1)Cc1ccc(-c2ccn[nH]2)s1` (stereo unspecified) it is 47.2%. As for `Cc1cnn(C2CN(Cc3nc(-c4ccccn4)no3)C2)c1`, the INHIBITION was 51.1%.

On to `Cc1ccc(NC2CCN(C(=O)c3cncnc3C)CC2)nn1`, for which the INHIBITION was -17.22%. As to `CC1COCCN1C(=O)COc1ccc(Oc2ccccn2)cc1` (stereo unspecified), the INHIBITION is reported as 8.99%. In the case of `CCC(Nc1nc(C)nc2onc(C)c12)c1nc(C)c(C)s1` (stereo unspecified), the INHIBITION is 70%. On to `O=C(O)c1cc2c(nc1-c1cncnc1)CCN(C1CCOC1)CC2` (stereo unspecified), for which the INHIBITION is 37.8%. Regarding `Cc1nc(CN2CCCC(N(C)CC3(O)CCCCC3)C2)no1` (stereo unspecified), the INHIBITION is -3.2%. The value for `CCc1ccc(CN2CCC3(CC2)CN(c2cnn(C)c2)C(=O)CO3)o1` was 34.4%. The figure for `CCc1cnc(N2C[C@H]3CCCC(N(C)Cc4ccccn4)[C@H]3C2)nc1` (stereo partly specified) is 33.1%. The value for `CCc1ccc(CN2CCN(c3ccc(C#N)cc3)C(=O)C2)nc1` was 62.4%; that for `CS(=O)(=O)NCCCNCc1cc(F)ccc1Br` was 30.2%; that for `O=C(O)CCc1cc2n(n1)CCCN(C(=O)c1ccc(Cl)s1)C2` was 51.5%. On to `CC1CN(CC2CCCCC2)CCN1c1ccc2nncn2n1` (stereo unspecified), for which the INHIBITION amounted to 89.3%.

In the case of `O=C(CCCNC(=O)c1cnccn1)Nc1ncc[nH]1`, the INHIBITION amounted to 56.3%.

Take `Cc1cccc2cc(CN3CCCN4CCC[C@H]4C3)c(=O)[nH]c12`: the INHIBITION amounted to 34.9%.

With `Cc1ccc(C)c(C(C)NC(=O)N2CCC(n3cncn3)CC2)c1` (stereo unspecified), the INHIBITION is -3.2%. The figure for `CCOCC1CN(Cc2ccc(F)cc2)Cc2nn(C)cc21` (stereo unspecified) is 41.6%. The figure for `COc1ccc(C(C)NCCC(N)=O)cc1F` (stereo unspecified) is 49.4%. As for `Cn1cnc2c1C(COCC1CCOCC1)CN(C(=O)c1ccoc1)C2` (stereo unspecified), the INHIBITION came out at 40.4%.

As for `CC(C)c1nccn1C1CCCN(C(=O)C2=NN(C)C(=O)CC2)C1` (stereo unspecified), the INHIBITION is given as 14.4%. Turning to `CCc1c(C)[nH]c(C(C)(N)CC)nc1=O` (stereo unspecified), the INHIBITION is recorded as 29.7%. With `N#CCCCS(=O)(=O)N1CCC(CSc2ccccc2)C1` (stereo unspecified), the INHIBITION was -18.7%. Turning to `CN(Cc1ccco1)C(=O)Nc1ccc(=O)n(C)c1`, the INHIBITION turned out to be 60.1%. Consider `CC(C)NC(=O)C1CN(C(=O)N(C)C)CC12CCOCC2` (stereo unspecified), for which the INHIBITION worked out at 89.2%.

As for `COCCNc1ccc(CC2CCCN(c3ncccn3)C2)nn1` (stereo unspecified), the INHIBITION is recorded as 28.05%. `CC(=O)c1ccc(CN2CC(Oc3ccccc3C)C2)cc1`: the INHIBITION was found to be 52%. The value for `CNC(=O)N1CCc2nc(C(=O)NCc3cccc(OC)c3)sc2CC1` was 70.7%; that for `CN(Cc1cnn(C)c1)C(=O)NCc1ccc2c(c1)OCCO2` was -26.85%; that for `CNS(=O)(=O)c1ccc(C(=O)N2CCCC2c2ccncc2)o1` (stereo unspecified) was 36.1%. For `O=C(NCCCn1nc2ccccn2c1=O)NCc1ccccc1`, the INHIBITION is on record as -9.76%. Turning to `COc1ccc(C(=O)N2CCC3(CC2)c2ccccc2[C@@H](N)[C@@H]3O)cc1`, the INHIBITION turned out to be 66.55%. Turning to `O=S(=O)(NCCc1ccccc1C(F)(F)F)N1CCOCC1`, the INHIBITION is listed as 24.3%. The figure for `CN(C(=O)c1cccnc1)C1CCCN(CCc2ccccc2)C1` (stereo unspecified) is 42.2%; for `Cc1n[nH]c(C)c1S(=O)(=O)N1CCC(Oc2ccccc2F)CC1` it is 1.62%; for `Cn1cc(CN2CCC3(CCN(c4cnn(C)c4)C3=O)C2)cn1` (stereo unspecified) it is 14.8%.

Turning to `COC(=O)N1CCc2ccc(NC(=O)c3cn(C)nn3)cc2C1`, the INHIBITION came to -28.4%.

As for `Cc1cnc(C(=O)N2CCC3(CCN(Cc4ccccn4)C3=O)C2)cn1` (stereo unspecified), the INHIBITION was -39.2%.

As to `COC(=O)c1cc(CN2CCC(c3noc(C)n3)CC2)c(C)s1`, the INHIBITION turned out to be 7.24%.

On to `CNc1cc2c(nn1)CCN(C(=O)c1coc(Br)c1)C2`, for which the INHIBITION was determined as 3.73%. In the case of `CSCC(CCO)NC(=O)c1cccc(Cl)c1F` (stereo unspecified), the INHIBITION is listed as 36.4%. Consider `CC(=O)NCC1CCN(C(=O)NCCOc2ccc3c(c2)CCC3)CC1`, for which the INHIBITION was 25.1%. For the compound `Cc1nc(CN2C[C@@H]3CCCO[C@@H]3[C@H](NC(=O)CC3CC3)C2)cs1`, the INHIBITION was 47.9%. In the case of `Cc1nc(CN2CCN(S(=O)(=O)N3CCCCC3)CC2)oc1C`, the INHIBITION was determined as 19.4%. For the compound `COc1ccc(Cl)cc1CS(=O)(=O)Cc1noc(C)n1`, the INHIBITION was 34.7%. The figure for `O=C(COCC(F)(F)F)NS(=O)(=O)c1ccc2c(c1)OCCCO2` is 63.5%. For the compound `Cc1nc(CN2CCCC(CCc3ccccc3C)C2)c[nH]1` (stereo unspecified), the INHIBITION was determined as 47.6%. Consider `Cc1nn(C)c(Cl)c1C1CCCN1CC(=O)Nc1cccnc1` (stereo unspecified), for which the INHIBITION is given as 21.6%. `O=C1CCNc2ncc(-c3cccc(Cl)c3)cc2CN1C1CC1`: the INHIBITION was 2.55%. The figure for `Cc1nc2ccccc2c(=O)n1CCC(=O)N1CCCCCC1` is 1.05%; for `CC(C)(C)OC(=O)N1CCN(c2cccnc2)CC1C(=O)O` (stereo unspecified) it is 20.2%. The value for `O=C1CC2(CCCCN2C(=O)c2ccco2)CN1c1cccnc1` (stereo unspecified) was 76.5%; that for `CCOC(=O)N1CCN(c2nc(N3CCCC3)c3ccccc3n2)CC1` was 3.68%; that for `CC(C)CN1CC(O)CN(C(=O)c2cccc(C(F)(F)F)c2)CC1=O` (stereo unspecified) was 45.7%.

Turning to `CN(Cc1cn2c(n1)CN(C1CCOCC1)CC2)Cc1ccco1`, the INHIBITION stood at 56.7%. Turning to `Cc1[nH]c2c(C)cccc2c1CC(=O)N(C)CCN(C)C`, the INHIBITION is 34.15%. As to `O=C(CCNc1ncccn1)Nc1ccc(Cn2cncn2)cc1`, the INHIBITION was determined as -4.56%. As to `CCN1CCC(N2CCC(c3nc(C)cc(C)n3)C2)CC1` (stereo unspecified), the INHIBITION is 23.9%. For the compound `CC(NC(=O)N(C)CCOc1ccccc1F)c1nncn1C` (stereo unspecified), the INHIBITION is 7.08%. The value for `Cc1ccc(-c2nc(CN3CCOCC3)no2)cc1N1CCNC1=O` was 30%; that for `CC(C(=O)NCCN1CCN(C)CC1)n1cncn1` (stereo unspecified) was 34.7%; that for `O=C(NCCNC(=O)c1ccc(Cl)cc1)NCCn1cccc1` was -11.9%.

Turning to `O=S1(=O)CCC(N(Cc2nc3ccccc3o2)Cc2cccs2)C1` (stereo unspecified), the INHIBITION is listed as -32.5%. The figure for `COCc1cc(NCCCSc2nnc(C)s2)ncn1` is 58.8%; for `CC1CCCN(CCNC(=O)c2ccn(-c3ccc(F)cc3)n2)C1` (stereo unspecified) it is 3.15%. In the case of `CC(=O)N(Cc1ncc(C)o1)C1CCN(CCOc2ccccc2)C1` (stereo unspecified), the INHIBITION is recorded as 8.31%. The value for `CN(C)c1ccc(CNC(=O)NCCc2cccs2)cn1` was -11.9%; that for `CN1C(=O)C2(CCN(Cc3nccn3C)CC2)c2ccccc21` was -19.6%. Take `CCC(CC)C(=O)NCc1cn2cc(Br)ccc2n1`: the INHIBITION was found to be 50%. The value for `CCCNc1ncc(-c2cc(C3CC3)nc(N)c2C#N)cn1` was 34.4%.

Turning to `COC1C[C@@H]2CN(C(=O)c3[nH]nc4c3CCCC4)C[C@@H]2C1` (stereo partly specified), the INHIBITION is on record as 24.8%.

As to `O=C(CC1CC1)N[C@@H]1CN(Cc2ccc(F)cc2)C[C@@H]2CCCO[C@@H]21`, the INHIBITION came out at -6.23%. For `CCCC(=O)Nc1cccc([C@H]2C[C@@H](NC(C)=O)CCO2)c1`, the INHIBITION was 33.85%.

As to `CCN1CCN(c2ccc(C(=O)NCc3cc(C)no3)cc2F)CC1`, the INHIBITION amounted to 11.7%. For the compound `O=C1CCC2(CCCN(CCn3cc(Cl)cn3)C2)CN1C1CCCC1` (stereo unspecified), the INHIBITION was 31.5%.

`CCn1c(CC2CCN(S(=O)(=O)c3cccc(C)c3)CC2)nn(C)c1=O`: the INHIBITION is 37.4%. The figure for `CN(Cc1nnc2n1CCC2)C(=O)c1ccc2c(c1)CCO2` is 26.4%. The value for `CC(C)(C)NC(=O)N1CCN(Cc2cccnc2)CC1` was -2.93%; that for `O=C(NCCCn1cncn1)N1CCCCCC1` was 20.45%.

For `COC(=O)N1CC[C@@]2(C1)[C@H](OC)CN(c1ccccc1)S2(=O)=O`, the INHIBITION worked out at 31.3%.

Turning to `CCOC(=O)C1CC2(CCCC2)N2CCC(=O)N12` (stereo unspecified), the INHIBITION is on record as 0.284%. On to `CCC(NC(=O)c1cc(CC(C)C)nn1C)c1ccnn1C` (stereo unspecified), for which the INHIBITION stood at -18.2%.
